For 16 molecules, composite z-score and z-score results are on record in PubChem BioAssay.

Activity calls are given as the source filed them.

The nature of assay [1]: binders of probe aFSTL3 on microarray, primary screen, stem cell growth factor project, biochemical, small-molecule microarray, fluorescence 635/667 (AID 1064).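 Note: measures binding of the biotinylated anti-FSTL3 antibody to printed compounds.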 The settings on record: higher = more signal.
Assay [2] in a line: binders from COS7 lysate, DM2A8 probe, primary screen, torsin A project, cell lysate, small-molecule microarray, fluorescence 635/667 (AID 1065). Particulars: higher = more signal, COS7 lysate expressing mutant human TOR1A.
Assay [3] is described as follows: binders of probe aFGF2 on microarray, primary screen, stem cell growth factor project, biochemical, small-molecule microarray, fluorescence 635/667 (AID 1067).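 Note: measures binding of biotinylated aFGF2 protein to printed compounds on slides; z-score merges feature fluorescence and signal-to-noise across triplicate slides.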 Particulars: higher = more signal.
A short description of assay [4]: binders of probe aFGF10 on microarray, primary screen, stem cell growth factor project, biochemical, small-molecule microarray, fluorescence 635/667 (AID 1071).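 Note: score merges 667 nm spot intensity and signal to noise from triplicate slides.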 Particulars: higher = more signal.
In assay [5] the target is Neurogenic locus notch homolog protein 2 (Homo sapiens) (UniProt Q04721). Briefly: Notch2 binders on small-molecule microarrays, primary screen, biochemical, small-molecule microarray, 635 nm fluorescence, stem cell growth factors (AID 1073). The settings on record: Notch2 binding, higher = more signal.
Sequence of Neurogenic locus notch homolog protein 2 (Homo sapiens) (Q04721 whole entry, looked up, canonical isoform): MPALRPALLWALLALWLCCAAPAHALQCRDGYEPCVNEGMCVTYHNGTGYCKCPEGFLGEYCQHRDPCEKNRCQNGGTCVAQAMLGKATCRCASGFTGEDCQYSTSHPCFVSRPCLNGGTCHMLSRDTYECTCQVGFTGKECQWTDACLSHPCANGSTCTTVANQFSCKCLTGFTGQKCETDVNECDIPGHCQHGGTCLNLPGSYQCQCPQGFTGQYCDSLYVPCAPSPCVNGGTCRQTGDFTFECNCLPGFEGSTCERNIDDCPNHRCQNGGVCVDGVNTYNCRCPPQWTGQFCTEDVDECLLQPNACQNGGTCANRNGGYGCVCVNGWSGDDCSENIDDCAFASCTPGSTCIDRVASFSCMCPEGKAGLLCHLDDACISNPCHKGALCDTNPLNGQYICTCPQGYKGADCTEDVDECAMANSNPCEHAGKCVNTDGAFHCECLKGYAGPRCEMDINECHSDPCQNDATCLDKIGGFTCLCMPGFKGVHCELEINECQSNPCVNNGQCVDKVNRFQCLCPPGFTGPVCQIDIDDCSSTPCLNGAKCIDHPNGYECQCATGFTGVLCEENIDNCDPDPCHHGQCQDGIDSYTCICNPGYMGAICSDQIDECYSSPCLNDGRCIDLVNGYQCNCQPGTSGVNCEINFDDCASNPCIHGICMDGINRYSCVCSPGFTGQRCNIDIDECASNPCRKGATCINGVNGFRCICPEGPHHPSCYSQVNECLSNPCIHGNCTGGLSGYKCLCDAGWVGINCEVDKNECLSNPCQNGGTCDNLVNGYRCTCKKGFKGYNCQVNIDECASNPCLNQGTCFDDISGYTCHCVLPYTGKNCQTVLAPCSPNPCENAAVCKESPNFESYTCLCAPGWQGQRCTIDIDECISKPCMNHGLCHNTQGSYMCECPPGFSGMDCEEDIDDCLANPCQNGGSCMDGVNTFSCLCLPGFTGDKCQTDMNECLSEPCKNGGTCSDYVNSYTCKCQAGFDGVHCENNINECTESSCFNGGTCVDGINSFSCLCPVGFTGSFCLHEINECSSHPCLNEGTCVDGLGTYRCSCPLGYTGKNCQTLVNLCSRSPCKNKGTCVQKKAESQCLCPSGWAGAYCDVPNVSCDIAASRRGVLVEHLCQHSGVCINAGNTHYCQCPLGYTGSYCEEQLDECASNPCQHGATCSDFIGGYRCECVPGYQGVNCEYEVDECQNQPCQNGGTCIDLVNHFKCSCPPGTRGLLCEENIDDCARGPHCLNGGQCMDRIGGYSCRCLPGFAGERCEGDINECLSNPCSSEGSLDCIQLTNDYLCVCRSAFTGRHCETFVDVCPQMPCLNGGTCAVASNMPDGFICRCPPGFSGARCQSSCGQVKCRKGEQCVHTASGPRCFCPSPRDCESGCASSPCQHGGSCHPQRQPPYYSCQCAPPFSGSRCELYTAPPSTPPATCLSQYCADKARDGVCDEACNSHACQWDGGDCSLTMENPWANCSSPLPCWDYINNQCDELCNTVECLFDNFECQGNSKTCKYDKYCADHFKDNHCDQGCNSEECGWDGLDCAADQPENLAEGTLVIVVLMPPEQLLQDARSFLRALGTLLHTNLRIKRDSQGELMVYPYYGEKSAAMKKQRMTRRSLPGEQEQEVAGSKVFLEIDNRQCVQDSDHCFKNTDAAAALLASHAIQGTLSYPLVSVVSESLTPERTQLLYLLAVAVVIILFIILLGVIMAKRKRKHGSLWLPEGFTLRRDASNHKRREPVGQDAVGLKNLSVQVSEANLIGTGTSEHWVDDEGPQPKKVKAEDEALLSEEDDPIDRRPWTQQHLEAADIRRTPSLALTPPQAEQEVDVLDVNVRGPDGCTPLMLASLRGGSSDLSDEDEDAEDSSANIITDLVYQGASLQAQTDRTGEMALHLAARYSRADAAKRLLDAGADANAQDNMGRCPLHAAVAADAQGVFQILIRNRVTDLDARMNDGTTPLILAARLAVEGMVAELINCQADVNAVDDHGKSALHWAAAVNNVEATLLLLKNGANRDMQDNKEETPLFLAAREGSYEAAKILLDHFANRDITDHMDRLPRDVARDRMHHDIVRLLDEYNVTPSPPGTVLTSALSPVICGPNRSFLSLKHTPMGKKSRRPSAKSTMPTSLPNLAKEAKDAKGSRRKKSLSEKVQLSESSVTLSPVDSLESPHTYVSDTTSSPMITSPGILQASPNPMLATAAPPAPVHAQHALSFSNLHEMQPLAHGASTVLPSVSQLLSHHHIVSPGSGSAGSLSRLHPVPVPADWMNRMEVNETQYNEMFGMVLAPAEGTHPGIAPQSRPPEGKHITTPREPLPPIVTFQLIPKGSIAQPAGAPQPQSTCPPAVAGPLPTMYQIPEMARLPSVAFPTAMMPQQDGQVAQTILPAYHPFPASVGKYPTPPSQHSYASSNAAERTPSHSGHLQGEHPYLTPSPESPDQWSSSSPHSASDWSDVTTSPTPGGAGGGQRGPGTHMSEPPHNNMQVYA
Assay [6] addresses Pro-neuregulin-1, membrane-bound isoform (Homo sapiens) (UniProt Q02297). As to the kind of experiment: NRG1 binders on small-molecule microarrays, primary screen, psychiatric disease protein project, biochemical, small-molecule microarray, fluorescence 635/667 (AID 1075).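 Note: score combines 667 nm spot fluorescence with signal to noise.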 The settings on record: NRG1 binding, 635 nm fluorescence, higher = more signal.
The subject of assay [7] is Neuregulin-1 EGF-like domain. As to the kind of experiment: binders of neuregulin-1 EGF-like domain, primary screen, biochemical, small-molecule microarray, 635 nm fluorescence (AID 1081).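 Note: binding of the protein to compounds printed on small-molecule microarray slides.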 The settings on record: small-molecule microarray binding, higher = more signal.
The nature of assay [8]: FRG1 promoter luciferase signal modulators, primary screen, FRG1 inhibition for FSHD, cell-based, C2C12 myotubes, firefly/Renilla luciferase, luminescence (AID 1084). Particulars: higher = more signal, called active from +8 up or from −8 down.
Assay [9] in a line: binders of probe aFST on microarray, primary screen, stem cell growth factor project, biochemical, small-molecule microarray, fluorescence 635/667 (AID 1086).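 Note: score merges 667 nm fluorescence with signal-to-noise of each printed compound spot.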 The settings on record: higher = more signal.
A short description of assay [10]: binders of probe aHhip on microarray, primary screen, stem cell growth factor project, biochemical, small-molecule microarray, fluorescence 635/667 (AID 1087).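 Note: score merges spot fluorescence at 667nm with spot signal to noise ratio.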 Particulars: higher = more signal.

Sequence of Pro-neuregulin-1, membrane-bound isoform (Homo sapiens) (Q02297 whole entry, looked up, the tested form may be a part, canonical isoform): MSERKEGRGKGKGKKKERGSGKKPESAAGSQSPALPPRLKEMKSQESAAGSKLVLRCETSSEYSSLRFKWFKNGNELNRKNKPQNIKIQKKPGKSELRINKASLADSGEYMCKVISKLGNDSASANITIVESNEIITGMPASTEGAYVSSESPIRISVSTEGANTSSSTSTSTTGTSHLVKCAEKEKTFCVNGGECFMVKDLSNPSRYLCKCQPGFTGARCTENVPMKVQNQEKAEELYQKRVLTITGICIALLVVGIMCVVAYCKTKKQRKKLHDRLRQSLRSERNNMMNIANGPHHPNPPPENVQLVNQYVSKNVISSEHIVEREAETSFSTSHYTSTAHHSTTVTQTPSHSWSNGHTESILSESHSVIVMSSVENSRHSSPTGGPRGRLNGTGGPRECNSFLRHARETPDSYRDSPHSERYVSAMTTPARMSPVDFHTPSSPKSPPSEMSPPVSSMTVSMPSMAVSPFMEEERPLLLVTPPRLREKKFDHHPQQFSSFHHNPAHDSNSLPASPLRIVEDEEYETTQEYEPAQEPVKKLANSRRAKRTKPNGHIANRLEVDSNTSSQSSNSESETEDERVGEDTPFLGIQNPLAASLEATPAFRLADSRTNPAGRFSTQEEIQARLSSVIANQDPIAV

Consider `CN(C)C(=O)[C@@]1(CCS(=O)(=O)c2ccccc2)N=C(c2ccc(OCCCO)cc2)O[C@H]1c1ccccc1`, for which the composite z-score in assay [1] was -0.0356; in assay [2], 0.79; in [3], 0.163; in assay [4], 0.746; in assay [5] it was 1.35; in assay [6], 2.13. Further, the composite z-score was 1.34 in assay [7], 1.52 in assay [9] and 0.0401 in [10]. The z-score in assay [8] is -0.522 (inactive).
Consider `C=CCNC(=O)[C@@H]1[C@H]2C(=O)O[C@H](c3ccccc3)[C@H](c3ccccc3)N2[C@H](c2ccc(O)cc2)[C@@]12C(=O)N(C(=O)OCCOC)c1ccc(C#CC3(O)CCCCCC3)cc12`, for which the composite z-score in [1] is 0.564; in [2] it was -0.548; in [3], -0.176; in assay [4], -1.52; in [5], -2.26; in assay [6] it was -0.712. In addition, the composite z-score was -0.895 in [7], -1.19 in assay [9] and -0.312 in assay [10]. The z-score in [8] was -0.659 (inactive).
Take `COc1ccc(CN(C2=CC[C@@]3(C(N)=O)C(=O)C(Cl)=C(Cl)C(=O)[C@@]3(C#N)C2)S(=O)(=O)c2ccc(Br)cc2)cc1`: the composite z-score in [1] is -0.181; in [2] it was -0.0483; in assay [3], -0.0657; in [4] it was 0.497; in assay [5], 0.765; in [6] it was 0.914. Besides, the composite z-score in [7] is 1.11; in assay [9], 0.343; in [10], 0.0176. Further, the z-score in [8] is -0.991 (inactive).
In the case of `NC(N)=NCCCn1cc(CNC(=O)[C@@H](N)Cc2ccccc2)nn1`, the composite z-score was 0.236 in assay [1]; 0.236 in [2]; 0.0263 in assay [3]; -0.0436 in assay [4]; -0.0857 in [5]; 1.28 in [6]. Besides, the composite z-score in assay [7] is 1.49; in assay [9] it was 0.044; in assay [10], 0.0053. In [8], the z-score is 1.28 (inactive).
For `CCCC[C@@H]1C[C@H]1[C@@H](NC(=O)Cc1ccccc1)c1ccc(-c2ccccc2)cc1`, the composite z-score in assay [1] was -0.153; in [2] it was 0.0056; in assay [3], -0.0064; in assay [4], -0.165; in assay [5], 0.61; in assay [6], 0.212. Further, the composite z-score was 0.386 in assay [7], 0.482 in assay [9] and -0.0237 in [10]. Besides, the z-score in assay [8] is 0.0529 (inactive).
In the case of `NC(=O)NCC#Cc1ccc2c(c1)[C@]1(C(=O)N2)[C@H](C(=O)O)[C@H]2C(=O)O[C@H](c3ccccc3)[C@H](c3ccccc3)N2[C@@H]1c1ccc(OCCO)cc1`, the composite z-score in assay [1] is 0.131; in assay [2] it was 0.35; in assay [3], -0.139; in [4], 0.0382; in [5], 0.247; in assay [6] it was 0.881. Moreover, the composite z-score was 0.851 in [7], 0.718 in assay [9] and -0.0994 in [10]. For the same molecule, in assay [8], the z-score is -0.359 (inactive).
Turning to `COC(=O)c1nc2oc1CC[C@@H](CO)NC(=O)N(C)Cc1cnnn1C[C@H](Cc1ccccc1)NC2=O`, the composite z-score in assay [1] is -0.195; in assay [2], -0.328; in [3], -0.062; in assay [4], -0.135; in assay [5] it was -0.444; in assay [6], 0.243. Besides, the composite z-score in assay [7] was 0.434; in assay [9] it was -1.08; in assay [10], -0.314. Besides, the z-score in assay [8] is -0.988 (inactive).
Consider `CN(C)CCCNC(=O)[C@@H]1c2ccccc2C(=O)N(Cc2ccccc2Cl)[C@H]1c1ccc(CO)cc1`, for which the composite z-score in assay [1] is -0.126; in assay [2] it was 0.542; in assay [3], -0.19; in [4], 0.069; in assay [5], -0.243; in assay [6] it was 0.261. Also, the composite z-score in [7] was -0.0724; in [9] it was -0.177; in [10], -0.19. Besides, in assay [8], the z-score is -1.96 (inactive).
As for `O=C1O[C@@H](c2ccccc2)[C@@H](c2ccccc2)N2[C@@H](c3ccc(O)cc3)[C@]3(C(=O)Nc4ccc(C#CC5=CCCCC5)cc43)[C@@H](C(=O)NC[C@H](O)c3ccccc3)[C@H]12`, the composite z-score was 0.135 in assay [1]; 1.76 in [2]; -0.0181 in assay [3]; 0.508 in [4]; 1.52 in assay [5]; 1.2 in assay [6]. Also, the composite z-score is 1.35 in [7], 0.398 in assay [9] and 0.251 in assay [10]. Further, the z-score in assay [8] is 0.754 (inactive).
For `COC(=O)[C@@]1(Cc2ccc(F)cc2)[C@H]2c3cc(C(=O)N(C)C)n(Cc4cc(F)cc5c4OCOC5)c3C[C@H]2CN1C(=O)c1ccccc1`, the composite z-score in [1] is 0.149; in [2], 0.199; in assay [3], -0.0002; in [4] it was 0.964; in [5] it was 1.56; in assay [6], 1.81. Besides, the composite z-score was 1.27 in [7], 1.03 in assay [9] and -0.319 in assay [10]. Moreover, the z-score in [8] is -1.82 (inactive).
Take `Cn1cccc1C(O)C1C=CC2C(=O)NC(=O)C2N1Nc1ccc(Cl)cc1Cl` (stereo not given): the composite z-score in assay [1] worked out at 0.435; in [2], 0.263; in [3], 0.167; in [4] it was 0.68; in [5] it was 1.68; in [6], 2.04. Besides, the composite z-score was 1.15 in assay [7], 1.92 in assay [9] and 0.107 in assay [10]. Also, the z-score in assay [8] is 0.978 (inactive).
Regarding `O=C1N(Cc2ccccc2)Cc2ccccc2[C@@H]2OC(c3ccc(OCCCO)cc3)=N[C@]12CCS(=O)(=O)c1ccccc1`, the composite z-score was 0.184 in assay [1]; -0.0546 in assay [2]; 0.0247 in assay [3]; 0.379 in [4]; 1.28 in [5]; 1.48 in assay [6]. Further, the composite z-score in assay [7] is 1.32; in [9], 0.297; in [10] it was -0.171. Moreover, the z-score in assay [8] was -3.35 (inactive).
On to `COc1ccc([Si](C)(C)[C@@H]2[C@@H](CC(=O)N(CCO)Cc3ccccc3)O[C@]3(C(=O)N(Cc4cccc(N5CCOC5=O)c4)c4ccccc43)[C@H]2C)cc1`, for which the composite z-score in [1] was -0.0388; in [2], 1.02; in assay [3], -0.117; in [4], 0.476; in [5], 0.0505; in assay [6] it was 1.1. Further, the composite z-score was 1.12 in assay [7], -0.0988 in assay [9] and -0.248 in assay [10]. In addition, the z-score in [8] was -0.819 (inactive).
As for `[N-]=[N+]=NCc1ccccc1C[C@@]1(C(=O)N2CCCCC2)N=C(c2ccc(OCCCO)cc2)O[C@@H]1c1ccccc1`, the composite z-score in assay [1] is 0.0156; in assay [2], 0.317; in [3], -0.0958; in assay [4], 0.108; in assay [5] it was 1.09; in [6], 1.15. Moreover, the figures for the composite z-score in assay [7], in assay [9] and in assay [10] were 0.825, 0.301 and -0.0457, respectively. Besides, the z-score in assay [8] was -3.91 (inactive).
Take `CN(C)c1ccc(C(O)C2C=CC3C(=O)N(c4ccccc4)C(=O)C3N2Nc2ccc([N+](=O)[O-])cc2)cc1` (stereo not given): the composite z-score in [1] was determined as 0.155; in assay [2], 0.456; in assay [3], 0.0495; in assay [4], 0.551; in assay [5], 1.52; in assay [6] it was 1.42. The composite z-score in assay [7] was 1.14; in assay [9], 1.63; in [10], 0.0373. In addition, the z-score in assay [8] was 0.975 (inactive).
Take `CC(=O)NCCCC[C@@H]1NC(=O)[C@@H]2C[C@H](C(=O)NCCCC[N+](C)(C)C)[C@H](c3ccc(O)cc3)N2C1=O`: the composite z-score is -0.235 in assay [1]; 1.74 in assay [2]; 0.0056 in [3]; 0.88 in assay [4]; -0.188 in assay [5]; 1.21 in assay [6]. Moreover, the composite z-score was 1.19 in [7], 0.177 in assay [9] and 0.224 in assay [10]. Moreover, the z-score in assay [8] was 1.32 (inactive).
